Compound activity deposited in PubChem BioAssay by Broad Institute.
The full list was thinned out, with hits kept by preference.
IDE exosite inh: displaces the probe from the exo-site of human IDE; P14735; AID 1259349; z-score at 20 µM; hit rate 6.3% among 17,000; purified IDE, FL-6b probe fluorescence polarization; stronger effect = lower value;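 active = z-score of -3 or lower, meaning strong loss of probe binding signal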;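 note: His-tagged human IDE residues 42-1019 made in E. coli with 30 nM FL-6b probe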
Target sequence (P14735 42-1019 limits assumed): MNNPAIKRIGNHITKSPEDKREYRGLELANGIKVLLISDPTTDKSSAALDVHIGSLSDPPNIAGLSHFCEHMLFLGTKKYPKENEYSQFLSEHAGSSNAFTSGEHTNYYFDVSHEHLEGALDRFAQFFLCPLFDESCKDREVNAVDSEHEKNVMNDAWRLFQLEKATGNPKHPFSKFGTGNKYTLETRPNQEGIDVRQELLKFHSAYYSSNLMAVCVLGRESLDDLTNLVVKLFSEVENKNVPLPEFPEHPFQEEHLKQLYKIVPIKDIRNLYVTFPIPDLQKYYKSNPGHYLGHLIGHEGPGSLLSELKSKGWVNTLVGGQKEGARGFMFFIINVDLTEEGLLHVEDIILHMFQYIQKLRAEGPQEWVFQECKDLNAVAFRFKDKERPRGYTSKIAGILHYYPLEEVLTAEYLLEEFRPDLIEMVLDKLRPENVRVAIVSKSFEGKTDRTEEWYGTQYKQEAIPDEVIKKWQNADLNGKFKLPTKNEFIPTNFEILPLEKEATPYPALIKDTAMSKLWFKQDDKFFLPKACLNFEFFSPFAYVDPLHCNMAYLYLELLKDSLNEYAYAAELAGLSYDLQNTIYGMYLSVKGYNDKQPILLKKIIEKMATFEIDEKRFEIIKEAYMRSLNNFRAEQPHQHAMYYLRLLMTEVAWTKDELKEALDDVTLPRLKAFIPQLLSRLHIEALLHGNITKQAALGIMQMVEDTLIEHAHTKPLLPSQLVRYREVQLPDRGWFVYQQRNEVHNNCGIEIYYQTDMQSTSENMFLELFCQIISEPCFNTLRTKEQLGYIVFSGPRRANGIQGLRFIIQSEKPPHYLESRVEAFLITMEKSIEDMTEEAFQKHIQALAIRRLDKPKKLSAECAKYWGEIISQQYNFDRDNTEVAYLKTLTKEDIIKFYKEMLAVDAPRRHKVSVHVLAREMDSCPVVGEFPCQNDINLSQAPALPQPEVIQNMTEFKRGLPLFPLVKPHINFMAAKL
Large screens that a line does not name were inactive.

COc1ccc(C#Cc2ccc([C@H]3[C@@H](CO)N4CCCCN(C)C[C@H]34)cc2)cc1	none
C[C@H](O)C#Cc1ccc([C@@H]2[C@@H](CO)N3CCCCN(CC4CCOCC4)C[C@H]23)cc1	none
COc1ccccc1NC(=O)N1CC(=O)N2[C@H](CO)[C@@H](c3ccc(C#CC(C)C)cc3)[C@H]2C1	none
Cc1ccccc1S(=O)(=O)N1CCCCN2[C@@H](CO)[C@H](c3ccc(-c4cccnc4)cc3)[C@@H]2C1	none
Cc1cccc(-c2ccc([C@H]3[C@H](CO)N4CCCCN(C(=O)c5ccc6c(c5)OCO6)C[C@@H]34)cc2)c1	none
O=C(C1CC1)N1CC(=O)N2[C@@H](CO)[C@@H](c3ccc(-c4ccccc4F)cc3)[C@@H]2C1	IDE exosite inh -8.4
CC(=O)N1[C@H](CN(CC(C)C)C(=O)c2ccccn2)[C@H](c2ccccc2)[C@@H]1CO	none
Cc1cccc(-c2ccc([C@@H]3[C@H]4CN(C(=O)c5ccncc5)CCCCN4[C@H]3CO)cc2)c1	IDE exosite inh -17
CCCC(=O)Nc1ccc2c(c1)OC[C@@H](C)NC[C@@H](C)[C@@H](OC)CN(C)C2=O	none
CN(C)C(=O)c1ccc(-c2ccc([C@H]3[C@@H](C#N)N(S(C)(=O)=O)[C@H]3CO)cc2)cc1	none
Cc1cccc(-c2ccc([C@H]3[C@H]4CN(C(=O)NC(C)C)CCCCN4[C@H]3CO)cc2)c1	IDE exosite inh -14.4
O=S(=O)(c1ccccc1F)N1CCCCN2[C@@H](CO)[C@H](c3ccc(-c4cccnc4)cc3)[C@@H]2C1	none
COc1cccc(-c2ccc([C@@H]3[C@@H](CO)N4CCCCN(C(=O)NC(C)C)C[C@@H]34)cc2)c1	IDE exosite inh -6
CO[C@H]1CN(C)C(=O)c2ccc(NC(=O)c3cc(C)on3)cc2OC[C@H](C)NC[C@@H]1C	none
COc1cccc(-c2ccc([C@@H]3[C@H](CO)N4CCCCN(S(=O)(=O)c5cccs5)C[C@@H]34)cc2)c1	IDE exosite inh -6
COCC(=O)N1CCCCN2[C@H](CO)[C@@H](c3ccc(-c4cccc(C)c4)cc3)[C@H]2C1	none
CN(C)CC(=O)N[C@@H]1C=C[C@@H](CC(=O)NCc2ccc(Cl)cc2)O[C@H]1CO	none
O=C(CN1CCOCC1)N1CCCCN2[C@H](C1)[C@H](c1ccc(C#Cc3ccccc3)cc1)[C@@H]2CO	IDE exosite inh -13
CN(C)C(=O)c1cccc(-c2ccccc2[C@H]2[C@@H](C#N)N(C(=O)C3CCC3)[C@H]2CO)c1	none
COc1ccc(S(=O)(=O)Nc2ccc3c(c2)C(=O)N([C@H](C)CO)C[C@H](C)[C@H](CN(C)S(=O)(=O)c2ccc(Cl)cc2)OCCCC[C@H](C)O3)cc1	none
CO[C@H](CN(C)C(=O)c1cc(Cl)cc(Cl)c1)[C@@H](C)CN(C(=O)Nc1ccc(F)cc1)[C@H](C)CO	none
O=C(C1CCOCC1)N1CC(=O)N2[C@H](C1)[C@@H](c1ccc(-c3ccccc3F)cc1)[C@@H]2CO	IDE exosite inh -9
COc1ccccc1C#Cc1ccc([C@@H]2[C@@H](CO)N3CCCCN(C(=O)C4CCC4)C[C@H]23)cc1	IDE exosite inh -8.25
O=C(CC1CC1)N1CC2(C1)[C@H](c1ccccc1)[C@@H](CO)N2Cc1ccccn1	none
CO[C@H]1CN(C)C(=O)c2cc(NC(C)=O)ccc2OC[C@H](C)N(Cc2ccncc2)C[C@@H]1C	none
COCC(=O)NC[C@H]1N[C@H](CO)[C@@H]1c1ccc(-c2ccccc2F)cc1	IDE exosite inh -3.1
COc1ccccc1-c1ccc([C@@H]2[C@@H](CO)N3CCCCN(C(=O)CN4CCOCC4)C[C@H]23)cc1	none
N#C[C@@H]1[C@@H](c2ccc(C#Cc3cccnc3)cc2)[C@@H](CO)N1C(=O)NC1CCCCC1	none
CN(C)C(=O)c1cccc(-c2ccc([C@@H]3[C@@H](C#N)N(C(=O)C4CC4)[C@@H]3CO)cc2)c1	IDE exosite inh -3.6
OC[C@H]1[C@@H](c2ccc(-c3ccccc3)cc2)[C@@H]2CN(CCC(F)(F)F)CCCCN12	none
CCCC#Cc1ccc([C@H]2[C@H]3CN(S(C)(=O)=O)CCCCN3[C@H]2CO)cc1	none
Cc1ccccc1-c1ccc([C@H]2[C@H]3CN(C(=O)NC4CCCC4)CC(=O)N3[C@H]2CO)cc1	IDE exosite inh -12
C/C=C/c1ccc([C@H]2[C@H]3CN(C(=O)c4ccncc4)CC(=O)N3[C@H]2CO)cc1	none
COc1ccc(S(=O)(=O)Nc2cccc3c2O[C@H](CN(C)CC2CCCCC2)[C@H](C)CN([C@H](C)CO)C3=O)cc1	none
COc1cccc(-c2ccc([C@@H]3[C@H]4CN(C(=O)c5ccc(F)cc5)CCCCN4[C@H]3CO)cc2)c1	none
O=C(c1ccccc1F)N1CC(=O)N2[C@@H](CO)[C@H](c3ccc(-c4ccc(F)cc4)cc3)[C@@H]2C1	none
CCC(=O)N1CCCCN2[C@@H](CO)[C@H](c3ccc(C#Cc4ccccc4)cc3)[C@@H]2C1	IDE exosite inh -9.4
N#C[C@@H]1N[C@H](CO)[C@@H]1c1ccc(-c2ccccc2F)cc1	none
CNC[C@H]1OCCCC[C@@H](C)Oc2ccc(NC(=O)Nc3ccc(OC)cc3)cc2C(=O)N([C@H](C)CO)C[C@@H]1C	none
O=C(Nc1ccccc1)N1CCCCN2[C@H](CO)[C@H](c3ccc(Br)cc3)[C@@H]2C1	none
CCN(C[C@@H]1[C@@H](c2ccc(-c3ccccc3)cc2)[C@H](CO)N1C(C)=O)C(C)=O	none
CCc1cnc(N2[C@H](CO)[C@@H](c3ccc(C#Cc4ccccc4F)cc3)[C@@H]2C#N)s1	none
O=C(c1cccc(F)c1)N1CC(=O)N2[C@H](CO)[C@@H](c3ccc(-c4ccccc4)cc3)[C@H]2C1	none
CCC(=O)N1CC(=O)N2[C@@H](CO)[C@H](c3ccc(-c4ccncc4)cc3)[C@@H]2C1	none
C/C=C/c1ccc([C@@H]2[C@H](CO)N3C(=O)CN(C(=O)c4ccncc4)C[C@@H]23)cc1	none
CN(C)C(=O)c1cccc(-c2ccc(C3[C@H]4CNC[C@@H]3N4Cc3nccs3)cc2)c1 (some centres not stated)	none
O=C(CC1CC1)N1CC(=O)N2[C@@H](CO)[C@H](c3ccc(/C=C/c4ccccc4)cc3)[C@@H]2C1	IDE exosite inh -5
Cc1nc(N2[C@@H](C#N)[C@@H](c3ccccc3)[C@@H]2CO)sc1C	none
CS(=O)(=O)Nc1ccc2c(c1)[C@@H]1C[C@H](CC(=O)NCc3cc(F)ccc3F)O[C@H](CO)[C@@H]1O2	none
O=C(Nc1cccc(Cl)c1)N1[C@@H]2CNC[C@H]1C2c1ccc(/C=C/c2ccccc2)cc1 (some centres not stated)	none
COCC(=O)Nc1ccc2c(c1)[C@@H]1C[C@H](CC(=O)N[C@@H](C)c3ccccc3)O[C@@H](CO)[C@@H]1O2	none
O=C(CC1CC1)N1CC2(C1)[C@@H](c1ccccc1)[C@H](CO)N2C(=O)c1ccccn1	none
COCC(=O)NC[C@H]1[C@H](c2ccc(-c3ccccc3)cc2)[C@@H](CO)N1C(C)=O	none
Cc1cccc(-c2ccc([C@@H]3[C@@H]4CN(C(=O)CN(C)C)C[C@H]3N4)cc2)c1	none
Cc1ccccc1-c1ccc([C@H]2[C@H](CO)N3CCCCN(C(=O)CN4CCOCC4)C[C@@H]23)cc1	IDE exosite inh -3.7
N#C[C@H]1[C@@H](c2ccccc2C2=CCCCC2)[C@H](CO)N1C(=O)Cc1ccncc1	none
O=S(=O)(Cc1ccccc1)N1CCCCN2[C@H](CO)[C@H](c3ccc(C#Cc4ccccc4)cc3)[C@@H]2C1	none
CNC(=O)C[C@H]1CC[C@@H]2[C@H](COC[C@@H](O)CN2Cc2ccccc2F)O1	none
O=C(c1ccccc1F)N1CC(=O)N2[C@H](CO)[C@H](c3ccc(-c4ccccc4)cc3)[C@@H]2C1	none
COc1ccc(-c2ccc([C@H]3[C@@H](CO)N4CCCCN(C(=O)NC(C)C)C[C@H]34)cc2)cc1	none
CC(C)C#Cc1ccc([C@H]2[C@@H](CO)N3C(=O)CN(C(=O)C4CCCCC4)C[C@@H]23)cc1	none
CO[C@H]1CN(C)C(=O)c2cc(NC(=O)c3cnccn3)ccc2OC[C@@H](C)NC[C@@H]1C	none
